Rows were chosen to be rich in hits. Some 9.9% of all compounds tested hit in one or more screens of this group.
SW480 rerep = induces DNA re-replication in SW480 colon adenocarcinoma cells; SW480 DNA re-replication, Hoechst DNA content imaging, 48 h; Potency, µM (titrated, usually from 46.1 µM), without a hit: at the top dose re-replication activation, usual class: activators; actives 1.8% (n = 340,000); AID 624297; note: potency is the fitted concentration of half-maximal effect; % of control where 0% means no effect; nearly all actives have a fitted effect of over 55% in size
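Image-based DNA-content assay: after two days of treatment, nuclei were labelled with the DNA dye Hoechst and imaged, and hits were compounds raising the count of nuclei showing high fluorescence intensity.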
KB-3-1 cytotox = kills parental KB-3-1 adenocarcinoma cells; KB-3-1 viability, CellTiter-Glo ATP luminescence, 72 h; Potency, µM (top dose mostly 46.1 µM), actives largely listed as cytotoxic; actives 1.4% (n = 400,000); AID 1347075; note: potency is the fitted concentration of half-maximal effect; % is set by controls: 0 for no effect and ±100 for the full control effect; nearly all actives have a fitted effect of over 60% in size
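Parental KB-3-1 viability, qHTS format: 72 h compound exposure, 37 °C; CellTiter-Glo; media-only wells and DMSO plates as controls; concentration-effect fits on corrected data.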
MCF10A rereplic = inducers of DNA re-replication in MCF 10A breast cells; actives 2.9% (n = 350,000); AID 624296; MCF 10A DNA re-replication, Hoechst nuclear intensity, 48 h; Potency, µM (doses to about 46.1 µM), without a hit: top-dose activity, positive = re-replication, hits mostly activators; note: potency is the fitted concentration of half-maximal effect; % of control where 0% means no effect; nearly all actives have a fitted effect of over 50% in size
KB-V1 MDR tox = kills drug-selected multidrug resistant KB-V1 cells; AID 1347076; Potency, µM (top dose mostly 46.1 µM), actives largely listed as cytotoxic; KB-V1 MDR cells viability, CellTiter-Glo, 72 h; actives 3.4% (n = 400,000); note: potency is the fitted concentration of half-maximal effect; % is set by controls: 0 for no effect and ±100 for the full control effect; nearly all actives have a fitted effect of over 60% in size
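Luminescent ATP read-out (CellTiter-Glo, 10 min) measures survival of drug-selected KB-V1 MDR cells after 72 h, 37 degrees C compound exposure. Medium: phenol-red-free DMEM, 10% FBS. Values from fitted concentration-response curves.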
IL1B secr inh = inhibitors of inflammasome signaling (IL-1 beta secretion). actives 4.7% (n = 360,000). AID 743279. activity change, % at 57.5 µM. THP-1 LPS/ATP IL-1B secretion, AlphaLISA, 16 h; active compounds read low; in the data active = activity change below about -50%; inconclusive = mostly about -30% to -49%; note: % is set by controls: 0 for no effect and ±100 for the full control effect
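Secreted IL-1B measured by AlphaLISA bead assay after 16 h compound exposure of THP-1 cells; compounds (final up to 57.5 uM) added 1 h before LPS (250 ng/mL) and ATP (1.25 mM) stimulation; lower signal means less secretion.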
* hit, by the source's call; i = inactive; u = inconclusive; x = no result shown; [ ] = remark or other dose. Unless noted, calls come from the whole dose curve; as a rule, active = well fitted curve in the direction sought with a large enough effect; inconclusive = small, poorly fitted or top-dose-only effect, or another doubt; inactive = no such curve, though single readings can be large; an effect the other way counts as inactive or inconclusive.

SMILES	SW480 rerep	KB-3-1 cytotox	MCF10A rereplic	KB-V1 MDR tox	IL1B secr inh
CCN(CC)S(=O)(=O)c1cccc(NC(=O)CNc2cccc(S(=O)(=O)N3CCOCC3)c2)c1	5.6%	1.3µM*	15.1%	20.6µM*	-6.7
C(=Nc1ccc(/C=C/c2ccnc3ccccc23)cc1)c1ccco1	x	i	x	i	x
O=c1c(Br)c(N2CCCCC2)cnn1-c1ccccc1	2.7%	i	3.8%	u	-7.7
CCCCn1c(=O)[nH]c(=O)c2c1nc(-c1ccccc1F)n2Cc1ccccc1OC	6.5%	u	18.6%	u	7.9
Cc1cccn2c(=O)c3cc(C(=O)NCc4ccco4)c(=N)n(CCOCCO)c3nc12	u	i	u	i	-56.9*
CC(=O)c1ccc(Nc2nc3ccccc3nc2NS(=O)(=O)c2cccs2)cc1	-5.6%	u	14.6µM*	u	-0.7
C=CCNc1sc(C(=O)c2ccccc2)c(N)c1-c1nc2ccccc2s1	8.3%	i	9.6%	u	4.2
CN(C)c1ccc(/C=C/C(=O)c2cccnc2)cc1	2.6%	u	8.2%	i	u
CCOC(=O)C1(C(N)=O)OC1(c1ccc(Cl)cc1)c1ccccc1Cl (stereo not given)	0.2%	i	0.9%	i	8.1
CCCCCCCOC(=O)C[N+](C)(C)CCOC1CC2CCC1(C)C2(C)C (stereo not given)	u	20.6µM*	u	i	-99.6*
COc1ccc(Cc2nc3ccccc3n2Cc2ccccc2F)cc1	x	i	x	i	x
O=C(O)C1C(C(=O)Nc2ccc(Cl)cc2)C2C=CC1C21CC1 (stereo not given)	-5.3%	i	u	20.6µM*	10.5
Clc1cccc(-c2nnc(-c3ccccc3)o2)c1	-0.4%	u	16.4µM*	u	-23.8
CCN(CC)c1ccc(/C=N/NC(=S)NCc2ccco2)cc1	u	18.4µM*	u	u	-18.4
O=C(NCCC1=CCCCC1)c1ccc2c(c1)ncn2-c1cccc(Cl)c1	x	i	x	i	x
NC1=CC(=O)C(=O)c2ccccc21	u	i	u	u	u
CN(C(=O)c1cccc(NC(=O)Cc2ccc(NC(=O)C3CCCN(C(=O)C4CCCCC4)C3)cc2)c1)C1CCC1 (stereo not given)	u	i	u	u	-5.7
Cc1cc(C)c(S(=O)(=O)N(C)CC(=O)NCc2ccncc2)c(C)c1	57.5%	i	28.3%	i	24.9
CCc1cnc(Nc2nc(C(N)Cc3ccc(F)cc3)cs2)nc1 (stereo not given)	x	u	x	u	-62.3*
COc1ccc(Nc2nc3ccccc3nc2NS(=O)(=O)c2cccs2)cc1	-8.7%	i	u	i	-23.9
CS(=O)(=O)c1cccc(-c2nnc(NC(=O)c3ccc4ncsc4c3)o2)c1	-6.0%	i	2.9%	i	2.5
O=S1(=O)CCC(NC(=S)Nc2ccccc2)C1 (stereo not given)	4.11µM*	i	1.1%	i	x
Cc1ccc(NC(=O)CSc2nn(-c3ccc(Cl)cc3)c(=S)s2)cc1S(=O)(=O)N(C)C	x	u	12.7%	20.6µM*	15.4
COc1ccccc1-c1ccc(=O)n(CC(=O)NC2CCc3ccccc32)n1 (stereo not given)	-7.8%	i	0.8%	i	u
CN(C)c1ccc(/C=N/NC(=O)c2nnn(-c3nonc3N)c2CN(C)c2ccccc2)cc1	9.2µM*	i	11.6µM*	i	22.1
SMILES	SW480 rerep	KB-3-1 cytotox	MCF10A rereplic	KB-V1 MDR tox	IL1B secr inh
CC(=O)c1c(C)[nH]c(C(=O)N2CC(C)CC(C)C2)c1C (stereo not given)	23.9%	i	7.8%	i	14.4
CC1CC(C)CN(CCCNS(=O)(=O)c2ccc3c(c2)oc(=O)n3C)C1 (stereo not given)	0.1%	u	-0.4%	i	i
CC(C(=O)Nc1ccccc1)n1nnc2sc3c(c2c1=O)CCCC3 (stereo not given)	x	i	x	i	x
N#CCc1ccc(NC(=O)Nc2cccc(Cl)c2)cc1	2.1%	u	21.9%	14.6µM*	-29.7
O=C(NCCCn1ccnc1)c1nn2c(C(F)(F)F)cc(-c3ccccc3)nc2c1Cl	6.51µM*	i	-1.1%	i	u
Cc1noc(C)c1CSc1nc2ccccc2c(=O)n1-c1ccc(F)cc1F	u	7.31µM*	13µM*	20.6µM*	-12.2
